Source: publication PMC4336329 (PLoS ONE, 2015)
Hit rate of the full screen: of about 310,000 compounds, about 14,000 (4.5%) showed an effect of 50% or more. Effects have a minus sign here. Shown is part of a subset that was picked to be rich in strong results.

target: human ether-à-go-go-related gene (hERG) potassium channel (human, UniProt Q12809); assay: primary screen, population patch clamp on CHO cells stably expressing hERG; higher = less effect of the substance
Experimental: Briefly, Chinese hamster ovary (CHO) cells stably expressing the hERG channel were dislodged from tissue culture flasks and dispensed into PPC plates. […] During the recording, background leak currents were estimated by a 100 ms step to -80 mV from an initial holding potential of -70 mV and subtracted from the subsequent current measurement. The campaign was conducted in two phases using slight differences in recording protocol. In the first phase, the initial voltage pulse used a 100 ms step to -30 mV from a holding potential of -70 mV, a 2 s conditioning step to +25 mV, and a 2 s test step to -30 mV. During the second phase of the screen, the potential during the conditioning step was raised to +45 mV. In both phases of the campaign, a secondary voltage pulse was applied using the same parameters as the second phase initial pulse. The initial and secondary pulses were applied in the absence of compound, and upon application of 1 μM and 10 μM test concentrations. […]
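Note: peak tail current of the secondary pulse compared with the same well before compound.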

Sequence of human ether-à-go-go-related gene (hERG) potassium channel (Q12809 whole entry, looked up): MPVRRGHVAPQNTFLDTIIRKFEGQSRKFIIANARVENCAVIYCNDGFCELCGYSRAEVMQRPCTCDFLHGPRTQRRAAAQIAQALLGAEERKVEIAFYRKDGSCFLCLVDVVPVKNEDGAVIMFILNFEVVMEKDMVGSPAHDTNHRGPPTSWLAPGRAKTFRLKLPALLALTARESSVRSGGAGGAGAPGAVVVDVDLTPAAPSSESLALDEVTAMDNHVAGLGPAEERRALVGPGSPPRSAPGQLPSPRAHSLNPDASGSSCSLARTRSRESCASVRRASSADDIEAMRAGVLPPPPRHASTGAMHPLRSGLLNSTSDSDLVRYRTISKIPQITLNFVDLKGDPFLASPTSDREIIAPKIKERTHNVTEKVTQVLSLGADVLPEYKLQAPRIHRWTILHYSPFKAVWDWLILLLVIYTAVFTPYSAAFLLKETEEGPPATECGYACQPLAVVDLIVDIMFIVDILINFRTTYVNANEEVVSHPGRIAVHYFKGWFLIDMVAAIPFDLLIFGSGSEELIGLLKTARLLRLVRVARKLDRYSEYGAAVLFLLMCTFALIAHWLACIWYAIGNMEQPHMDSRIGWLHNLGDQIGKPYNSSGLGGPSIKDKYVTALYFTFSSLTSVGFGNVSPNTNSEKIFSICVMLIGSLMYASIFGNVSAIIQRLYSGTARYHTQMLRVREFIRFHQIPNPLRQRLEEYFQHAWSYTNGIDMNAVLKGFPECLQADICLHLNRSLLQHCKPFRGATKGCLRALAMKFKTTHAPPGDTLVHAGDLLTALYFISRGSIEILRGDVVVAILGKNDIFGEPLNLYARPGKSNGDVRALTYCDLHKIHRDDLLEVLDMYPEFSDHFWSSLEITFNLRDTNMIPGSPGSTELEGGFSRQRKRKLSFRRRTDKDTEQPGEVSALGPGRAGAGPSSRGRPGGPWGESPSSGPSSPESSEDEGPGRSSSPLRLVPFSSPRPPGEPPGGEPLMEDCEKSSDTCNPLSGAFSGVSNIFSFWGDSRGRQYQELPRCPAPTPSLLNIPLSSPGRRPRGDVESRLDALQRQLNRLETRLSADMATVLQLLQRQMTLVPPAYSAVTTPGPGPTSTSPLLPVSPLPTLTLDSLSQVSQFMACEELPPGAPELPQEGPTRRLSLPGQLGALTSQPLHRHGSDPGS

| SMILES | hERG current change (%, negative = inhibition) at 10uM |
| --- | --- |
| COc1ccc(CN2CCC(=O)N([C@H](CO)c3ccccc3)CC2)cc1 | 13.3% |
| OCC1(Cc2ccccc2)CCN(Cc2cnn(-c3ccccc3F)c2)CC1 | -41.9% |
| COc1ccc(C)cc1S(=O)(=O)N(C)CC(=O)N1CCC(C)CC1 | 22.8% |
| CCOC(=O)C1(CCOC)CCN(Cc2nc(-c3cccs3)oc2C)CC1 | -30.8% |
| CCN(CC)S(=O)(=O)c1ccc2c(c1)oc(=O)n2CC(=O)N(C)C1CCCCC1 | -11.9% |
| O=C(CCCSc1nnc(-c2cccs2)n1CC1CCCO1)c1ccccc1 (stereo not shown) | -65.1% |
| O=C(Nc1cccc(C(F)(F)F)c1)NC1CCN(S(=O)(=O)c2ccc(F)cc2)CC1 | 12.2% |
| COc1ccc(N2CCc3c(C)nc4c(OC)cc(OC)cc4c32)cc1 | -75% |
| CC(=O)Cc1nsc(NC(=O)c2ccc(-c3cc(C(F)(F)F)ccc3Cl)o2)n1 | 22.7% |
| CS(=O)(=O)c1ccc(C(=O)NCC2(N3CCCCC3)CCCCC2)cc1 | -11% |
| O=C(NCC1CCCO1)c1nc2c(nnn2Cc2ccccc2Cl)c(=O)[nH]1 (stereo not shown) | -0.506% |
| CCCCC[C@H]1CN(CCc2ccccc2)C(=O)[C@@H]1CC(=O)NCc1ccc(OC)cc1 | -61.8% |
| COc1ccc(NC(=O)c2ccc3c(c2)OCCO3)cc1OC | 9.47% |
| O=[N+]([O-])c1ccc(CNc2cccc(Cl)c2)s1 | -28.3% |
| Cc1cc(C(=O)CSc2nc(N)cc(N)n2)c(C)n1-c1cccc(F)c1 | -14.2% |
| Cl.O=C(c1ccc(Cl)cc1)N1CCN(CCc2ccccn2)CC1 | -69% |
| Cl.c1ccc(COC(CN2CCCCCC2)CN2CCCCCC2)cc1 | -63.6% |
| Cc1nnc(-c2cnn(-c3ccccc3)c2N)n1Cc1cccc(C(F)(F)F)c1 | -18.8% |
| NC(=O)CSC1=Nc2ccccc2C2=NC(c3ccccc3)C(=O)N12 (stereo not shown) | 1.61% |
| Cc1c(C(=O)NC(C)c2ccc(-n3ccnc3)cc2)cccc1[N+](=O)[O-] (stereo not shown) | -74.1% |
| CC(C)COc1ccc(/C(=N/O)c2ccccc2)cc1 | 11% |

| SMILES | hERG current change (%, negative = inhibition) at 10uM |
| --- | --- |
| O=C(CSc1ccccc1C(=O)O)NC1CCCCCCC1 | 17.6% |
| COc1cc(Cl)cc(C#N)c1OCC(=O)O | 11% |
| c1ccc2c(CN3CCOCC3)c[nH]c2c1 | 15.1% |
| COc1ccccc1C(=O)NC(=O)CSc1nc2nc(C)cc(C)n2n1 | 0.704% |
| COc1ccc(NC(=O)CN(C)C(=O)c2cc(S(=O)(=O)N3CCCCCC3)ccc2OC)cc1 | -24% |
| C=CCn1c(SCn2nnc3ccccc3c2=O)nnc1-c1ccc(Br)cc1 | -62.7% |
| O=C(CN1CCOCC1)c1ccc2cc[nH]c2c1 | 8.82% |
| CCCN(CC(=O)Nc1ccc(Cl)cc1Cl)C(=O)CC(NC(C)=O)c1ccccc1 (stereo not shown) | 0.715% |
| Cc1cccc(CC2CC(=O)N(c3ccc([N+](=O)[O-])cc3)C2=O)c1 (stereo not shown) | -53.3% |
| O=c1cc[nH]c2c1ccc1cccnc12 | 21.5% |
| COc1ccc(C(C)=O)cc1COC(=O)CNC(=O)c1ccc(Cl)cc1 | -4.06% |
| CC1CCCN(Cc2ccc(OCc3ccccc3)cc2)C1 (stereo not shown) | -43.3% |
| Cc1cccc(N(CC(=O)NC2CCCC2)C(=O)c2csnn2)c1C | 19.5% |
| Nc1sc(-c2ccccc2)cc1C(=O)N/N=C/c1ccc(Cl)cc1 | 18.1% |
| COC(=O)c1ccc(-n2nnnc2SCC(=O)Nc2cc(OC)ccc2OC)cc1 | 2.37% |
| CCc1ccc(N2CCN(CCNC(=O)Nc3ccccc3)CC2)cc1 | -21.1% |
| Cc1c(C)c2ccc(OCC(=O)N3CCN(c4ccccc4)CC3)cc2oc1=O | -36.1% |
| Cc1ccccc1C(=O)Nc1ccc2nc3n(c(=O)c2c1)CCC3 | -9.1% |
| O=C(NCCCC1CCCC1)C1CCC(=O)N(Cc2ccc(Cl)cc2)C1 (stereo not shown) | -61.4% |
| CCOc1ccccc1NC(=O)N1CCC(NC(=O)c2ccccc2C)CC1 | -1.06% |
| Cn1c(=O)c2c(ncn2CC(=O)OCC(=O)NC(c2ccccc2)c2ccccc2)n(C)c1=O | -2.22% |

| SMILES | hERG current change (%, negative = inhibition) at 10uM |
| --- | --- |
| CCOc1cccc2sc(N(CCN(C)C)C(=O)c3ccc4ccccc4c3)nc12.Cl | -51.5% |
| CCC(=O)NNC(=S)NC(=O)c1ccc(C)cc1 | 22.4% |
| CC(C)CCOP(N)(=O)Oc1ccccc1Cl (stereo not shown) | 18.1% |
| COc1ccc(CNC(=O)C2CCCN(S(=O)(=O)c3ccc4c(c3)CCCN4C(C)=O)C2)cc1 (stereo not shown) | 4.76% |
| COCC(C)NC(=O)/C(=C/c1ccccc1)c1ccccc1 (stereo not shown) | -25% |
| N#Cc1c(Cl)nc(SCc2ccccc2)nc1-c1ccccc1 | 8.45% |
| Cc1cc(OCc2cccc(S(=O)(=O)N3CCOCC3)c2)ccc1Cl | -9.12% |
| COc1cc(C)ccc1OCCOCCN(C)Cc1ccccc1.O=C(O)C(=O)O | -32.8% |
| CS(=O)(=O)N1CCC(C(=O)Nc2ccc3c(c2)OCO3)CC1 | -7.81% |
| CCOC(=O)C1CCN(S(=O)(=O)c2ccc(OC)c(C(=O)N3CCCCC3)c2)CC1 | 12.5% |
| C#Cc1ccc([C@H]2C=C(C(=O)N3CCOCC3)O[C@@H](OCC)[C@@H]2CCCO)cc1 | 6.65% |
| COc1ccc(C(C)C)cc1S(=O)(=O)N1CCC(C(=O)NCc2cccnc2)CC1 | -5.48% |
| O=C(/C=C/c1ccccc1)N/C(=C\c1ccco1)C(=O)O | 19.6% |
| CN(C)CCCN(C(=O)c1ccc(S(=O)(=O)N(C)C2CCCCC2)cc1)c1nc2ccc(Br)cc2s1.Cl | 2.39% |
| COc1cc(OC)c2c(-c3ccccc3)cc(=O)oc2c1C(CCN1CCCCC1)c1ccc2c(c1)OCO2 (stereo not shown) | -53.2% |
| CCC(C)(C)n1nnnc1C(C(C)C)N1CCN(C)CC1.Cl (stereo not shown) | 6.63% |
| O=C(NCCc1nc2ccccc2[nH]1)/C(=C/c1ccco1)NC(=O)c1ccc(Br)cc1 | -69.9% |
| Cc1ccccc1CC1(CO)CCCN(C(=O)c2ccccc2Cl)C1 (stereo not shown) | -81.5% |
| O=C(NCc1ccccc1)c1cc2ccccc2o1 | -4.68% |
| CC1Sc2ccc(C(=O)NCc3cccc(C(F)(F)F)c3)cc2NC1=O (stereo not shown) | -4.86% |
| COc1ccc(CCC(C)NCC2CCCCC2)cc1 (stereo not shown) | -14.9% |

| SMILES | hERG current change (%, negative = inhibition) at 10uM |
| --- | --- |
| Cc1ccc(-n2c(SCC(=O)N/N=C/c3c(C)nn(-c4ccccc4)c3C)nc3ccccc3c2=O)cc1 | -7.33% |
| COc1ccc(OC)c(NC(=O)c2ccc(Cl)cc2)c1 | -5.32% |
| CCN1CCN(c2ccc(S(=O)(=O)N3CCCC3)cn2)CC1 | 16.2% |
| Cc1sc2c(c1C)C(O)=C(C(=O)Nc1ccccc1)S(=O)(=O)N2C | 4.91% |
| CCn1nc(C)c(NS(=O)(=O)c2ccc(C)cc2)c1C | -0.126% |
| CCOc1ccc(CN2CCN(C/C=C/c3ccc(OC)cc3)CC2CCO)cc1 (stereo not shown) | -88.7% |
| CCOC(=O)C1CCCN(C(=O)c2cc(Nc3ccc(OC)cc3)nc3ccccc23)C1 (stereo not shown) | -15% |
| COc1cc(C(=O)OCC(=O)Nc2ccc(C)cc2)cc(OC)c1OC | 28.7% |
| Cc1ccc(Cc2c(C)nc3nc(SCC(=O)NCCCN4CCCCCC4)nn3c2C)cc1 | -54.8% |
| O=C(Nc1ccc2nn(-c3ccccc3)nc2c1)c1ccco1 | 7.51% |
| CCOC(=O)CSc1n[nH]c(NS(=O)(=O)c2ccccc2C(F)(F)F)n1 | -1.78% |
| CCOC(=O)c1sc(/S(C)=N\S(=O)(=O)c2cccc(Cl)c2)c2c1CCC=C2 (stereo not shown) | -51.9% |
| CCOc1ccc(CN(C)C(C)C(=O)NCc2ccccc2)cc1 (stereo not shown) | -54.8% |
| Cc1ccc(C(=O)NC(C)c2ccccc2)cc1S(=O)(=O)N1CCOCC1 (stereo not shown) | -1.39% |
| Cc1ccc(-c2noc(-c3ccccc3C(=O)N3CCOCC3)n2)cc1 | -12.2% |
| Cc1cc(Nc2ccc(O)cc2)ccc1N | 14.1% |
| COc1ccc([C@H]2CC(=O)C=C(c3cccc(C(F)(F)F)c3)C2)cc1 | -14.4% |
| CSc1ccc(/C=C(/NC(=O)c2ccc(C)cc2)C(=O)Nc2cccc(F)c2)cc1 | 6.66% |
| COc1ccc(NC(=O)CNc2cc(C)ccc2C)cc1S(=O)(=O)N1CCOCC1 | -8.85% |
